Assays:
Assay in all cases: PBM binding z-score (relative to random genomic background probes); higher = stronger binding; sequences stand for … in GC…GCGATTGACAGCGTAGAATGAAGG
[1] = test system: RARb homodimer (NR concentration 270 nM)
How it was run: (§1)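 Ligand-free nuclear receptor dimers were bound for 1 h to custom Agilent 4×180K protein-binding microarrays. Detection used antibodies against each partner (one per run). Binding z-scores rest on regression-normalized fluorescence, with random background probes as the reference.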

[2] = test system: RARg:RXRa (NR concentration 270 nM, RXRa partner concentration 90 nM)
How it was run: as §1

[3] = test system: RARg homodimer (NR concentration 270 nM)
How it was run: as §1

[4] = test system: RXRa DBDmut IVT, anti-RXR (DBD mutation: RXRa K156A/R161A, NR concentration 90 nM)
How it was run: as §1

[5] = test system: RXRa homodimer (NR concentration 180 nM)
How it was run: as §1

[6] = test system: THRa:RXRa (NR concentration 90 nM, RXRa partner concentration 90 nM)
How it was run: as §1

[7] = test system: THRa homodimer (NR concentration 90 nM)
How it was run: as §1

[8] = test system: VDR homodimer (NR concentration 270 nM)
How it was run: as §1

Sequence	PBM binding z-score [1]	PBM binding z-score [2]	PBM binding z-score [3]	PBM binding z-score [4]	PBM binding z-score [5]	PBM binding z-score [6]	PBM binding z-score [7]	PBM binding z-score [8]
CAAACTAGGTCACAGAGGTCAAAGACCGTGCGTA	5.43	7.3	7.86	3.1	7.71	4.68	2.81	6.4
ATACCAAGGTGATCGTGAGGTCCTTGATACTAAC	0.337	0.376	0.386	0.0286	0.487	1.94	0.903	0.291
ACCGAAAGGTCGAAGGTGAGTATACCCACCCGAA	2.51	4.53	4.2	1.35	5.27	2.11	-0.114	0.383
CCTAGTTGGTCAGGAGGTCACGCACCGGATATGA	4.9	5.68	4.98	0.815	5.93	3.94	2.78	2.71
CCTAGTGGGTCAAGGTCACACACGCTATAGGTAC	4.58	5.74	6.11	1.58	5.6	4.22	3.74	3.44
ATCTCTAGATAAGACTCAGTTCAGTGAAGAACGC	0.0113	-0.0447	0.323	0.327	-0.154	0.116	-0.107	1.02
GCAGACAGGTGAAAAGCAGGTAACTCAGGGTGGC	0.095	0.178	-0.088	-0.616	0.348	1.28	-0.428	-0.329
GCTGCTAGGACAGGTTGGTCAGCTAACGGGTACG	0.214	-0.345	0.153	-0.341	-0.463	-0.106	-0.393	-0.149
CGTCAAAGTTCACGGTAACGTAACAGAAAGCAGC	4.26	6.31	7.19	4.62	6.17	2.38	-0.36	4.02
TCTGCTTGGTCAGTTGGTCAGCTAACGAGCTGCC	0.226	-0.172	-0.0396	-0.00109	-0.439	-0.465	-0.841	-1.2
ACTTGCAGGCCAAGTTTGGGTCACTCAAACAAAG	2.46	2.6	1.88	0.31	1.01	2.53	1.22	0.527
CCTCGGCGGACAGAAGGTCAGAGCTGTCCGCTTT	2.77	2.53	1.99	-0.44	1.64	1.05	-0.714	-0.703
ACTTACGGGTCAACGAGATTATAGCACGCGTATA	2.96	5.12	4.89	2.05	5.72	2.67	0.499	1.35
GCTGCTAGGTCAACTGATGCTCAGCTAAAGCTCG	3.18	4.37	5.36	1.64	2.89	2.89	0.915	-0.0358
TCATATAGGTAATACACGTGAAAGTCGGCATCTA	0.355	0.577	0.604	1.92	0.939	0.156	-0.0139	0.589
CGTCCAAGGTCAGAGAGGTCTGTGAATGCCGAGT	3.99	4.61	5.25	2.64	3.4	3.38	1.64	1.65
CCTCCAAGGTCAAGGTCAGTGAAAGAGACTCGAA	5.05	6.52	7.43	3.49	6.09	4.18	3.64	2.98
CTCGAAAGGTCGTGCTCTGGTGAGTATACCAAAC	2.73	4.35	3.14	2.01	4.69	2.61	0.441	0.997
TCATATAGGTAATACAGGTGAAAGACGGCATCTA	0.66	0.945	0.86	1.52	1.38	0.85	0.434	0.471
AGAATGAGGTTAAGATCGGGGAAACAGAATACAT	0.944	2.19	1.53	1.28	2.25	2.54	0.927	0.542
GCTTACGGGTCAAAGGTTATAGCGTGAATAGAAT	3.29	6.87	4.52	2.22	9.28	3.83	0.134	1.44
GCGACTGGGGCATCAGCAGGTTTCCATAACTTAA	0.345	-0.102	-0.261	0.099	-0.0783	-0.0527	-0.144	0.168
TCATATAGGGAAATGCTAGGTGAAAGTCCGATCT	0.336	0.235	0.101	1.66	0.678	0.846	0.365	0.19
TCATATAGGTCAACAGGTGAAAGTCCGTAAGTTA	4.07	6.14	6.02	2.48	5.39	2.94	0.969	1.41
CAAACTATGTCACAGAGGTCAAAGTCCGTGCGTA	4.82	5.68	5.01	2.12	6.58	3.83	1.89	4.59
CCGACTGGGCCAAGGTCATTGATCAGTCAAAGCA	3.28	3.72	3.11	1.4	3.09	3.46	2.09	3.33
CGAACTAGGTCAGAACAGCACAGTGAAGGATGAT	1.96	2.44	3.04	0.779	1.28	1.16	0.326	0.463
AATACAGTGTCATCGTAGGCCAGAGTACGCACAG	0.72	0.907	1.24	0.561	0.84	1.81	-0.754	0.395
CCTTACGGGTCTCGAGGTTATAGCACGACGAGCG	0.421	0.66	0.422	-0.815	1.27	1.05	-0.08	0.435

— the supplement of paper PMC6555819
